Measured values reported in PubChem BioAssay (NCI).
The panel holds about 83,000 compounds, 20% with a hit somewhere; the sample as a whole holds those more often.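 Step 1: grow cells in 96-well plates. Step 2: add test compound at a single concentration. Step 3: incubate 48 h. Step 4: record percent growth.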 Unmarked numbers belong to inactive results. Calls of active or inactive are those of the source. The calls were made as follows: active = growth percent below 10; inactive = the rest.

Test system: OVCAR-4 ovarian
Experiment: NCI-60 one-dose screen, 48 h (100 = growth as untreated, 0 = no growth, -100 = all killed)
Settings: 10 µM unless noted

Structure (SMILES)	growth
O=c1[nH]c2c(s1)CCCC2CN1CCCCC1 (stereo unspecified)	113%
O=C(N/N=C/c1cccc(O)c1)c1ccccc1Nc1cccc(C(F)(F)F)c1	58.9%
COc1cc2nc(-c3ccc(C#N)cc3)[nH]c(=O)c2cc1OC	113%
O=C(Nc1ccccc1)Oc1ccccc1-c1ccccc1	103%
O=C1Nc2c(ccc(Cl)c2Cl)/C1=C/c1ccccn1	76.5%
COc1cc2nnn3c4ncccc4c(N=O)c3c2cc1OC	50.3%
C(=N\Nc1ncc(-c2cc3cc4c(cc3o2)OCO4)s1)/c1c[nH]c2ccccc12	-12.9% (active)
Nc1cc(N)c2cccnc2c1O	91.2%
CC1=NNC(=O)C1CCC(=O)N/N=C(\C)c1ccc2ccccc2c1 (stereo unspecified)	117%
COc1ccc(CNC(=O)COc2ccc(/C=N/Nc3nc4ccccc4s3)cc2)cc1	-37.5% (active)
CCCN=C(N)c1ccc(NC(=O)c2ccc(C(=O)Nc3ccc(C(N)=NCCC)cc3)cc2)cc1	99.7%
BrC(Br)(Br)c1cnc2ccccc2n1	44.1%
O=C1/C(=C\c2cn(Cc3ccccc3)c3ccc(Br)cc23)c2ccccc2N1c1c(Cl)cccc1Cl	91.9%
COc1ccc(-n2cc(-c3cc(OC)c(OC)c(OC)c3)n(C(C)=O)c2=O)cc1	79.9%
O=C(N/N=C/c1ccc(O)c(O)c1)c1sc2ccccc2c1Cl	92.7%
Cn1ncc2c(Nc3ccccc3Cl)nc(Cl)nc21	96.3%
